FBW7 activator: activators of human E3 ligase FBW7 | Q969H0 | AlphaScreen FBW7–phospho-cyclin E peptide binding, activator screen | normalized activity (activation), % at 26.1 µM | 650,000 tested, 0.13% active; in the data active = normalized activity above about 1.9%;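 note: purified mutant Fbw7 with reduced substrate affinity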
TEAD-YAP block: TEAD-YAP interaction inhibition; HEK-TIYL cells, TEAD-Gal4/YAP UAS-luciferase luminescence; inhibition, % at 9.12 µM; 640,000 tested, 1.4% active; AID 1259422; in the data active = inhibition above about 32%
MITF inh: inhibitors of human MITF; AID 1259374; inhibition, % at 2.6 µM; 650,000 tested, 0.91% active; AlphaScreen MITF homodimerization, bead proximity signal; O75030; in the data active = inhibition above about 50%
Target sequence (O75030 whole entry, looked up): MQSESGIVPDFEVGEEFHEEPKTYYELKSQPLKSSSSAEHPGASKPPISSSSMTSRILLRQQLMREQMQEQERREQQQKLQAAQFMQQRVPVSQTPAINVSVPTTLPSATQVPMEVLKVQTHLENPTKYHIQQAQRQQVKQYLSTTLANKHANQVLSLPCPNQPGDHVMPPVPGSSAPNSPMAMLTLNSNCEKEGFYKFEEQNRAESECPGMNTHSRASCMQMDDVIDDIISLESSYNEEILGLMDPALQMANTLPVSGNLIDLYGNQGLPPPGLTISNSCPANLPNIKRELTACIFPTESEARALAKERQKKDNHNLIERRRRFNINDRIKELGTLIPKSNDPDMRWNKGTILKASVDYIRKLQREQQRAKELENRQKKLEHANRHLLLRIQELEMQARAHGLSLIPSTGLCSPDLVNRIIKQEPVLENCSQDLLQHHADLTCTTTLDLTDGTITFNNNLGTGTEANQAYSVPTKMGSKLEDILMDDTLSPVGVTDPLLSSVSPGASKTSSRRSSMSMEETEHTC
GPR151 ag: human GPR151 activation. Q8TDV0. PathHunter beta-arrestin GPR151 cells, luminescence. activation, % at 11.2 µM. 650,000 tested, 1% active. AID 1508602; in the data active = activation above about 4.9%
A number is an active result; i = inactive; nt = no result shown. The list is not random: actives were taken first. Their share in the collection is about 3.5%.

SMILES	FBW7 activator	TEAD-YAP block	MITF inh	GPR151 ag
Cc1cc(C)cc(OCC(=O)OCc2c(C)noc2C)c1	i	i	i	i
C=CCc1c(C)[nH]c2ccc(Br)cc2c1=S	i	i	i	i
CC(C)CCc1ccc(C#N)c(=S)[nH]1	i	i	i	i
COc1ccc(S(N)(=O)=O)cc1C(=O)OCC(=O)Nc1ccc(Cl)cc1[N+](=O)[O-]	i	i	i	i
COc1cc(C2Nc3ccc(C(=O)c4ccccc4)cc3NC3=C2C(=O)CC(C)(C)C3)ccc1O (stereo unspecified)	i	40.7	i	i
COc1ccc(N2C(=O)/C(=C\c3ccc([N+](=O)[O-])o3)C(=O)NC2=S)cc1	i	i	79	i
O=C(c1ccc(Cl)cc1)c1cc([N+](=O)[O-])ccc1N1CCOCC1	i	53	i	i
O=C1C2C3CCC(C3)C2C(=O)N1c1ccc(Oc2ccc(Cl)cc2Cl)cc1 (stereo unspecified)	i	i	i	i
CCOc1ccc(NC(=O)c2ccc(F)c(S(=O)(=O)N3CCCC3)c2)cc1	i	37	i	i
CN(C)CCN(C)Cc1ccc(O)c([N+](=O)[O-])c1	i	i	i	i
CCn1nc(-c2ccccn2)nc2c(=O)n(C)c(=O)nc1-2	i	97	i	i
Fc1cc(-c2nc(Nc3ccc(-c4cnco4)cc3)ncc2F)cc(N2CCOCC2)c1	i	i	i	i
Cc1ccc(/C(O)=C2/C(=O)C(=O)N(CCN(C)C)C2c2ccc(F)cc2)cc1 (stereo unspecified)	i	i	i	i
Cc1ccc(NC(=O)CCCCCC2NC(=O)NC2C)cc1 (stereo unspecified)	i	i	98.5	i
CCOC(=O)c1c(NC(=O)c2ccc(Cl)cc2Cl)sc2c1CCCCC2	i	i	i	i
Cn1nccc1C(=O)Nc1ccc(OC(=O)c2ccnn2C)cc1	i	34	i	i
COc1ccc(-c2cn3cc(C)ccc3n2)cc1F	i	68	i	i
O=S(=O)(c1cccc2cccnc12)N1CC=C(c2ccccc2)CC1	i	i	i	i
c1ccc(-c2cc(N3CCC4(CC3)OCCO4)nc(-c3ccccn3)n2)cc1	i	43	i	i
CCOc1ccc(OCCN2C(=O)NC3(CCC(C)CC3)C2=O)cc1 (stereo unspecified)	i	i	i	i
O=C(N/N=C/c1cccnc1)c1ccccc1OCc1ccccc1	i	i	i	i
Cc1cccc(C(C#N)c2cc(C)nc3ncnn23)c1 (stereo unspecified)	2.1	i	i	i
CC(=O)Oc1ccccc1C(=O)Nc1ccccc1C(C)C	i	i	i	i
CC(=O)NC1=C(N(C)C)C(=O)c2ccccc2C1=O	i	i	i	i
CC(=O)Nc1ccc(-c2cn3ccccc3n2)cc1	i	39	i	i
SMILES	FBW7 activator	TEAD-YAP block	MITF inh	GPR151 ag
COc1ccc(NC(=O)c2cc(N3CCCCCC3)nc3ccccc23)cc1Cl	i	i	i	i
Cc1nc2ccccn2c1C(=O)N/N=C/c1ccc(Cl)cc1Cl	i	i	i	i
COc1ccc(CCC(=O)Nc2nc3nc(C)cc(C)c3s2)cc1	i	i	i	i
CCCS(=O)(=O)N1CCN(CC2CC=CCC2)CC1 (stereo unspecified)	i	i	i	i
COc1ccc(Nc2c3c4c(cccc4[nH]c2=O)C(=O)c2ccccc2-3)cc1	i	55	i	i
c1ccc(OCCNc2nc(Nc3ccncn3)nc3c2ncn3-c2ccccc2)cc1	i	i	i	i
CCC/C(C)=C/Cc1c(O)c2c(c(C)c1OC)COC2=O	i	66	i	i
Cc1ccc(NCN2C(=O)C(=O)c3ccccc32)cc1	i	i	i	i
O=S(=O)(NCC1CCCO1)c1ccc(Br)cc1 (stereo unspecified)	i	i	i	i
COc1ccc(NC(=O)/C(=C/c2ccc(OC(C)=O)cc2)NC(=O)c2ccco2)cc1	i	i	i	i
Cc1ccc(OCc2ccc(C(=O)N3CCSCC3)o2)c([N+](=O)[O-])c1	i	i	i	i
CCN(CC)CCn1c2ccccc2n2cc(-c3ccc(Br)cc3)nc12	3.6	i	i	i
COc1ccc(-n2nnnc2SCC(=O)Nc2ccc3c(c2)OCCO3)cc1OC	i	i	i	i
CCN1CCN(CCCN2C(=O)C3C(C(=O)Nc4cc(C)cc(C)c4)C4C=CC3(O4)C2C(=O)NC2CCCC(C)C2C)CC1 (stereo unspecified)	i	i	i	i
COc1ccc(C(=O)[C@H]2CCCN(C(=O)c3cc(-c4ccco4)on3)C2)cc1	i	i	i	i
Cc1cc(C(=O)N/N=C/c2ccc([N+](=O)[O-])o2)n[nH]1	i	32	i	i
O=c1nc(SCc2ccccc2)c2c(n1Cc1ccco1)CCC2	i	i	i	i
O=C(COC(=O)c1ccccc1Cl)Nc1ccccc1N1CCOCC1	i	i	i	i
COc1cccc(C(=O)Nc2ccc(O)c(C)c2)c1	i	84	i	i
Cc1ccc(-c2cc(C(=O)N3CCOCC3)no2)cc1	i	43	i	i
COc1ccc(S(=O)(=O)Oc2ccc(C=C3C(=O)NC(=O)NC3=O)cc2OC)cc1	i	53	i	i
COc1ccc(-c2csc3ncnc(NCCO)c23)cc1	i	38	i	i
CCN(c1cccc(C)c1)S(=O)(=O)c1ccc2c(c1)oc(=O)n2C	i	44	i	i
COc1cccc(OC)c1OCCCCNC(C)(C)C	i	i	i	i
Cc1ccc(/C=N/NC(=O)C2COc3ccccc3O2)cc1 (stereo unspecified)	i	51	i	i
SMILES	FBW7 activator	TEAD-YAP block	MITF inh	GPR151 ag
CC(C)c1ccc(NC(=O)C2C3C=CC4(O3)C2C(=O)N(CCc2ccc(Cl)cc2)C4C(=O)NC2CCCCC2C)cc1 (stereo unspecified)	i	i	i	i
Cc1c(N=CN(C)C)cc([N+](=O)[O-])cc1[N+](=O)[O-]	i	i	i	i
Cc1ccc(OCC(=O)N2CCN(C(=O)COc3ccc4ccccc4c3)CC2)cc1	i	i	i	i
COc1ccc(NC2=C(C(C)=O)C(c3ccc(OC)cc3)C(C(C)=O)C(C)(O)C2)cc1 (stereo unspecified)	i	i	i	i
Cc1noc(C)c1S(=O)(=O)N1CCCC(C(=O)c2ccc(Oc3ccccc3)cc2)C1 (stereo unspecified)	i	i	i	i
CCOCCn1ccc2c(OCC(=O)Nc3ccc(F)cc3F)cccc2c1=O	i	i	i	i
COc1ccccc1N1CCN(Cc2ccco2)CC1	i	i	i	i
O=c1c2cccc3c2c(nn1CCN1CCCCC1)-c1ccccc1-3	i	80.4	i	i
COc1ccccc1CN1C(=O)C2C(C(=O)Nc3ccc(C(C)C)cc3)C3C=CC2(O3)C1C(=O)NC1CCCCC1 (stereo unspecified)	i	i	i	i
COc1cccc(C2C(C#N)=C(N)N(N(C)C)C3=C2C(=O)CC(c2ccccc2)C3)c1OC (stereo unspecified)	i	55	i	i

Source: PubChem (The Scripps Research Institute Molecular Screening Center)
